Assay results taken from publication PMC7826789 (International Journal of Molecular Sciences, 2021).

The compounds below were run on ACVR2B. Settings: Compound Concentration (nM):1000.
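Also: KINOMEscan scanMAX binding as percent activity remaining versus control; lower means stronger binding.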

SMILES | Percent Control [%]
Cl.O=C(Nc1ccc(Oc2ccc3[nH]c(NC(=O)c4ccco4)nc3c2)cc1)Nc1cc(C(F)(F)F)ccc1F [GW683134A] | 100
O=C(Nc1n[nH]c2nc(-c3ccc(O)cc3)c(Br)cc12)C1CC1 [SB-725317] | 79
COc1cc2ncnc(Nc3ccc4c(cnn4Cc4ccccc4)c3)c2cc1OC.Cl [GW282449A] | 100
CN(C)CCNC(=O)Nc1ccc(N(C)c2ccnc(Nc3ccc(CS(C)(=O)=O)cc3)n2)cc1.Cl [GW830900A] | 88
CC1=C(C(=O)Nc2ccc3[nH]ncc3c2)C(c2ccc(Cl)c(Cl)c2)CC(=O)N1 (centres unmarked) [GSK299115A] | 69
COc1ccc(COc2ccc(Cc3cnc(N)nc3N)cc2OC)cc1 [GW632580X] | 100
CCS(=O)(=O)c1ccc(OC)c(Nc2ncc(-c3cccc(F)c3)o2)c1 [GW621970X] | 100
COc1cc(/C=N/Nc2ncnc3[nH]ncc23)ccc1O [GW578748X] | 40
C/C(Nc1ccc(S(N)(=O)=O)cc1)=C1/C(=O)Nc2ccccc21 [GW335962X] | 100
CN1CCN(C(=O)c2ccc(NC(=O)Nc3ccc(N(C)c4ccnc(Nc5ccc(CS(C)(=O)=O)cc5)n4)cc3)cc2)CC1.Cl [GW830263A] | 94
CC1=C(C(=O)Nc2ccc3[nH]ncc3c2)C(c2ccc3ccccc3c2)CC(=O)N1 (centres unmarked) [GSK270822A] | 86
COc1ccc2cc(-c3c(-c4ccncc4)nc(-c4ccc(S(C)(=O)=O)cc4C)n3C)ccc2c1 [SB-633825] | 84
COc1ccccc1-c1cc(/C=C2\C(=O)Nc3ncc(Br)cc32)cc(Br)c1O [GW442130X] | 100
NS(=O)(=O)c1ccc(N/N=C2\C(=O)Nc3ccc(C(=O)NCc4ccncc4)cc32)cc1 [GW300657X] | 100
Cl.O=C(O[C@H]1CN[C@H](C#Cc2cc3ncnc(Nc4ccc5c(cnn5Cc5ccccc5)c4)c3s2)C1)N1CCOCC1 [GSK200398A] | 100
Cl.O=S1CCN(Cc2ccc(-c3ccc4ncnc(Nc5ccc(OCc6ccccc6)c(F)c5)c4c3)o2)CC1 [GW576924A] | 100

SMILES | Percent Control [%]
Cl.c1ccc(Cc2nc3ccc(Nc4ncnc5ccccc45)cc3[nH]2)cc1 [GR269666A] | 100
COc1cccc(-c2c[nH]c3c(N/N=C/c4ccncc4)ncnc23)c1 [GW814408X] | 71
Cl.O=C(Nc1ccc(Oc2ccc3[nH]c(NC(=O)c4ccccc4)nc3c2)cc1)Nc1cc(C(F)(F)F)ccc1F [GW709042A] | 100
CCn1c(-c2nonc2N)nc2c(C#CC(C)(C)O)nc(OCCNC)cc21.Cl [GSK949675] | 99
CN(C)c1cc2c(Nc3ccc4c(cnn4Cc4ccccc4)c3)ncnc2cn1 [GW282974X] | 100
C[C@@H](Oc1cc(-n2cnc3ccc(OC4CCN(C)CC4)cc32)sc1C(N)=O)c1ccccc1Cl [GSK579289A] | 60
CCc1ccc(Oc2nccc(-c3c(-c4ccc(F)cc4)ncn3C3CCNCC3)n2)cc1 [SB-242719] | 100
NS(=O)(=O)c1ccc(N/N=C2\C(=O)Nc3ccc(-c4cnco4)cc32)cc1 [GW276655] | 100
COc1cc(C)c(N(C)C(=O)CN(C)C)cc1Nc1nc(Nc2cccc(F)c2C(N)=O)c2cc[nH]c2n1 [GSK2219385] | 100
COc1ccc2[nH]c3c4[nH]c5ccc(OC)cc5c4c4c(c3c2c1)C(=O)NC4=O [GW296115X] | 44
COc1cc(C=NNc2ncnc3c2cnn3-c2ccccc2)ccc1O [GW513184X] | 82
NS(=O)(=O)c1ccc(N/N=C2\C(=O)Nc3ccc(Cl)cc32)cc1 [GW280670X] | 100
COc1cc(N2CCN(C(C)C)CC2)ccc1Nc1nc(Nc2ccc(F)cc2C(=O)NC[C@@H](O)CO)c2cc[nH]c2n1 [GSK1392956A] | 100
Cc1cc(O)cc(C)c1/C=C/c1cncc(C(N)=O)c1 [GW435821X] | 7.1
COC(=O)Nc1nc2ccc(Oc3ccc(NC(=O)Nc4cc(C(F)(F)F)ccc4F)cc3)cc2s1.Cl [GW693917A] | 100
CC(C)COC(=O)c1ccc2c(c1)/C(=C/Nc1ccc(S(N)(=O)=O)cc1)C(=O)N2 [GW416981X] | 100
